# Test results as given in the emibetuzumab library of Makowski et al. (2022).
# Some of the results follow. The true hit rate is not given.
# B1: VH:VL chains; a variant is named by its letters at X, in order (parent)
# chain 1: QVQLVQSGAEVKKPGASVKVSCKASGYTFTDYXMHWVRQAPGQGLEWMGXVNPNXXXTTYNQKFEGRVTMTTDTSTSTAYMELRSLRSDDTAVYYCARXNXLDXWGQGTTVTVSS
# chain 2: DIQMTQSPSSLSASVGDRVTITCSVSSSVSSIYLHWYQQKPGKAPKLLIYSTSNLASGVPSRFSGSGSGTDFTLTISSLQPEDFATYYCQVYSGYPLTFGGGTKVEIK
# Variants of: B1
# Assay: yeast display scFab, FACS + sequencing
# Conditions: with MET
# Method in brief: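 Round-3 sorted and input populations from a heavy-chain CDR mutant scFab yeast library were deep sequenced in two replicates. Sorting used FACS on cells labelled for 3 h at room temperature with 1 nM HGFR-Fc and anti-Myc in PBSB with 1% milk, keeping the top 50% antigen-positive cells. Any sequence seen in both antigen-positive samples was called a binder, while one seen only in the input was called a non-binder.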
row,Variant,antigen binding call
1,FAGEGAGV,no binding
2,FRGGSSGV,binds
3,FRGGGVGV,binds
4,ARGEGSGV,no binding
5,FRGEGSGV,binds
6,FKGGNVGV,no binding
7,VRGGGVGV,no binding
8,STEGGSVY,no binding
9,SKTKSDWA,no binding
10,SGEGGAVA,no binding
11,DEAGGDGY,no binding
12,YRRGSSLY,binds
13,YRKESAVY,binds
14,YRRGSALY,binds
15,YRRGDSLY,binds
16,FARKSDSS,no binding
17,DKKKDVVF,no binding
18,FKTAGSAV chain 1 R67H,no binding
19,YRRGSAVY,binds
20,YRRGSYVY,no binding

row,Variant,antigen binding call
1,ATGGAALD,no binding
2,YRKGGSAA,binds
3,YRKGSSAA,binds
4,VAEEDAGY,no binding
5,DARGAYLV,no binding
6,YRGKAAGV,binds
7,YRGKAFGV,binds
8,YTGTSAGV,no binding
9,YRAGDFGV,no binding
10,YKARGAVY,binds
11,VTGTGAAD,no binding
12,YRARGAAY,binds
13,VAEGDAAD,no binding
14,YKGRSAVY,no binding
15,FRARGAAY,binds
16,VKAASAVY,no binding
17,VRARGAAD,binds
18,DRRANFLY,no binding
19,DREEGDGS,no binding
20,VEGTSAAY,no binding

row,Variant,antigen binding call
1,VRARGAAY,binds
2,DKATGDAY,no binding
3,YKARGAAY,binds
4,FRRTDFVA chain 1 C22Y,no binding
5,ARGRGSAA,binds
6,ARKTGAGA,no binding
7,ARGRGSVA,binds
8,ARRRGAAA,binds
9,AETKGAAA,no binding
10,ARGRSDVA,no binding
11,AEEEGSAA,no binding
12,ARRRGSAA,binds
13,VETTDSWV,no binding
14,VAERSFGV,no binding
15,VEEAAAGV,no binding
16,FTRESFAA,no binding
17,ARAGSAWA,no binding
18,ARAGDAVA,no binding
19,ARAGGAAA,binds
